Assay outcomes as filed in PubChem.
VDR inhibitor = vitamin D3 receptor (human) inhibition; 400,000 compounds, 0.93% hits; P11473; Potency, µM, inactives show max response, negative = inhibition, actives largely listed as inhibitors; VDR-SRC2-3 peptide fluorescence polarization, 2 h
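The screen uses fluorescence polarization to detect compounds that interfere with recruitment of the SRC2-3 coactivator peptide to VDR; plates are read after 2 h at room temperature.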
DT40 TDP1 CPT = growth inhibition of DT40 Tdp1-/-;hTDP1 cells with camptothecin (screen for TDP1 inhibitors) | chicken DT40 Tdp1-/-;hTDP1 cells + 20 nM CPT, ATP luminescence, 48 h | 420,000 compounds, 12% hits | Potency, µM (doses to about 46.2 µM), without a hit: at the top dose activity change, negative = growth inhibition, actives largely listed as inhibitors; also: nearly all actives have a fitted effect of over 55% in size
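Cell growth measured by CellTiter-Glo luminescence after a minimum 48 h, 37 C compound exposure with 20 nM CPT in Tdp1-knockout DT40 cells stably expressing hTDP1, seeded 400/well; qHTS titration format.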
PLK1 PBD inh = inhibitors of human PLK1 polo-box domain binding; 360,000 compounds, 2.8% hits; P53350; Potency, µM, without a hit: max response, negative = inhibition, most hits filed as inhibitors; AID 720504; Plk1 PBD binding of FITC phosphopeptide, fluorescence polarization; also: series mostly up to about 57 µM; nearly all actives have a fitted effect of over 65% in size
Target sequence (P53350 whole entry, looked up, the tested form may be a part): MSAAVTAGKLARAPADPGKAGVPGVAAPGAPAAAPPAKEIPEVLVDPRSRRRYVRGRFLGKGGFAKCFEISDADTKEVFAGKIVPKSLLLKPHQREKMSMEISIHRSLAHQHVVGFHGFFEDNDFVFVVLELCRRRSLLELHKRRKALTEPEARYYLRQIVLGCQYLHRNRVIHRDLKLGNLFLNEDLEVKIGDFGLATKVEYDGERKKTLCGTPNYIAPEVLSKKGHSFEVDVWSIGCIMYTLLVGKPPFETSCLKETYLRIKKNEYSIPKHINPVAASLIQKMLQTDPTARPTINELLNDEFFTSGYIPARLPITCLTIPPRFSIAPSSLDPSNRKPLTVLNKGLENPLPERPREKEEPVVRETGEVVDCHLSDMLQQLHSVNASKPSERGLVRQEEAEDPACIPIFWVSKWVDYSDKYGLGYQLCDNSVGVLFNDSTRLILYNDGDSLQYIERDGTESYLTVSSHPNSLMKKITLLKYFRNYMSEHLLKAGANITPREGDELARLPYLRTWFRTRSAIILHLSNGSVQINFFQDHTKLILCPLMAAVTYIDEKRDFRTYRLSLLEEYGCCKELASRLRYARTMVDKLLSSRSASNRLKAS
GCN5L2 inh = inhibitors of human GCN5L2 histone acetyltransferase; GCN5L2 HAT assay, ThioGlo1 CoA-SH fluorescence; Potency, µM (series often up to 58.9 µM), inactives show at the highest dose activity change, negative = inhibition, hits mostly inhibitors; Q92830; 390,000 compounds, 0.21% hits
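qHTS, 1536-well. 20nM enzyme, pH 7.5 HEPES/EDTA/Tween-20 buffer; 15 min compound preinc., RT. Start: 75uM H3(1-25), 70uM AcCoA, 50uM ThioGlo1. Read Ex340/Em540 at t=0 (autofluorescence flag) and t=20 min.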
TDP1 inh = TDP1 (human) enzyme inhibition; Q9NUW8; recombinant TDP1, AlphaScreen DNA substrate cleavage; Potency, µM (highest dose often 130 µM), for the others: at the highest dose activity change, negative = inhibition, most hits filed as inhibitors; 350,000 compounds, 0.28% hits; also: nearly all actives have a fitted effect of over 40% in size
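Enzyme-compound mixtures sat 15 min at room temperature, followed by a 5 min reaction with 15 nM final substrate and 10 min with AlphaScreen beads. Recombinant human Tdp1 was used at 1 nM final.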
DT40 TDP1 no CPT = qHTS for Inhibitors of human tyrosyl-DNA phosphodiesterase 1 (TDP1): qHTS in cells in absence of CPT. 420,000 compounds, 15% hits. Potency, µM (series often up to 46.2 µM), for the others: at the highest dose activity change, negative = growth inhibition, most hits filed as inhibitors. AID 686978, 2013. DT40 Tdp1-/- hTDP1 cells, no CPT, ATP luminescence, 48 h; also: nearly all actives have a fitted effect of over 55% in size
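Growth kinetics read by CellTiter-Glo luminescence after ≥48 hr at 37 °C. Cells: DT40 Tdp1-/- stably carrying human TDP1, 400 per well, compound exposure in the absence of CPT (DMSO vehicle).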
* = called active by the depositor; ? = inconclusive; · = no result shown; ! = not confirmed by another sample; [ ] = dose if it differs, or a comment. Sampled rows, rich in hits. Any-hit rate of the full collection: about 18%. Calls follow the shape of the dose curve; as a rule, active = well fitted curve in the direction sought with a large enough effect; inconclusive = small, poorly fitted or top-dose-only effect, or another doubt; inactive = no such curve, though single readings can be large; an effect the other way counts as inactive or inconclusive. % is scaled to controls: 0 for no effect and ±100 for the full control effect; potency is read from the fitted curve at half-maximal effect.

SMILES	VDR inhibitor	DT40 TDP1 CPT	PLK1 PBD inh	GCN5L2 inh	TDP1 inh	DT40 TDP1 no CPT
CCCCN(CCCNC(=O)C1CCN(S(=O)(=O)N2CCOCC2)CC1)c1ccccc1	18.0%	13µM*	-3.3%	-4.7%	1.0%	13µM*
CCOC(=O)c1cnc2ccc(C(=O)OC)cc2c1Nc1ccc(OCc2ccccc2Cl)cc1	4.2%	-11.6%	·	-9.5%	·	?
CC1(C(=O)O)CCN1C(=O)c1cccnc1Oc1ccccc1 (stereo unspecified)	·	-24.3%	-5.2%	·	·	1.5%
CCOC(=O)N1CCN(Cc2nc3cc([N+](=O)[O-])ccc3n2C(C)C)CC1	15.7%	20.6µM*	·	-9.0%	-1.6%	?
O=C(N/N=C/c1ccc(Cl)cc1)c1sccc1OCc1ccc(F)cc1	5.6%	1.16µM*	-7.1%	-5.5%	3.2%	1.3µM*
COc1cccc(CN2CCOc3ccc(CN4C[C@@H](C)O[C@@H](C)C4)cc3C2)c1OC	·	-1.5%	·	·	·	-7.5%
COc1cccc(-c2nn(C)c3sc(C(=O)N4CCOCC4)cc23)c1	-2.8%	-26.3%	-12.6%	-13.2%	9.8%	?
COc1ccc(-c2nn(CCC#N)cc2C(=O)Nc2cccc(C(=O)O)c2)cc1[N+](=O)[O-]	-8.3%	6.9%	-4.5%	-4.6%	13.7%	12.1%
CCCCC(=NCCc1c(C)[nH]c2ccc(OC)cc12)C1=C(O)CC(c2ccccc2)CC1=O (stereo unspecified)	1.9%	4.11µM*	-2.0%	-11.8%	6.3%	4.11µM*
O=C1CC(c2ccccc2)Cc2nc(N3CCc4ccccc4C3)ncc21 (stereo unspecified)	-2.3%	?	-9.5%	-12.7%	-3.0%	?
COc1cc(OC)c(OC)cc1CNCCNC(=O)c1ccco1	-2.7%	-13.3%	-7.3%	-2.4%	1.4%	-26.0%
CCn1c(C)c(C)c2cc(C(=O)NCc3ccc(OC)cc3OC)ccc21	11.8%	18.4µM*	·	-27.8%	7.9%	14.6µM*
CCCSc1nc2sc3c(c2c(=O)n1Cc1ccccc1)CC(C)(CC)OC3 (stereo unspecified)	-11.6%	18.4µM*	·	-1.7%	-1.3%[12.3 µM]	11.6µM*
CCOC(=O)c1cc2cc(OCc3ccccc3)ccc2nc1C	?	-18.9%	0.3%	-11.9%	·	-24.7%
Cc1nc2ccc(Br)cn2c1C(=O)N/N=C\c1ccc(C(C)C)cc1	0.4%	7.31µM*	-8.9%	-14.9%	·	7.31µM*
CCCCN(CC)CCNC(=O)c1cc2c(=O)[nH]c3ccccc3c2n1C	-7.2%	14.6µM*!	2.8%	-8.7%	-2.7%	16.4µM*!
CCCc1c(-c2ccc(Cl)cc2)ncn1Cc1ccccc1OC	·	11.6µM*	-20.3%	·	·	20.6µM*
CN(Cc1ccccc1F)C(=O)COc1ccc(C(=O)c2ccccc2)cc1	-27.3%	23.1µM*	-10.7%	-7.4%	·	20.6µM*
O=C(c1ccccc1)c1ccc2nc(-c3ccc(NC(=O)c4ccccc4F)cc3)[nH]c2c1	-3.4%	3.66µM*	-1.8%	-5.1%	2.9%	3.26µM*
COc1ccc(Nc2c3c(nc4ccccc24)CCC3)cc1Cl	-17.5%	11.6µM*	·	-11.4%	8.8%	18.4µM*
CCn1c(O)c(N=NC(=S)NCC2CCCO2)c2ccccc21 (stereo unspecified)	4.5%	13µM*	-3.3%	-2.1%	5.3%	9.2µM*
COc1ccc(C(=O)N2CCC3(CCCN(c4ccncc4)C3)CC2)cc1	1.3%	?	·	-11.3%	·	18.4µM*
CCOC(=O)[C@]12CCCC=C1N(Cc1cccc3ccccc13)C(=O)[C@H](CC(=O)N1CCN(C(=O)c3ccco3)CC1)C2	·	?	-0.3%	·	·	?
Cc1cc(C(=O)C(=O)N(C)C)c(C)n1-c1ccc(Cl)cc1	-2.7%	?	-5.1%	-5.1%	3.6%	18.4µM*
CN(C)c1ccc(CNC(=O)C2COc3ccccc3C2)cc1 (stereo unspecified)	20.5%	-29.5%	·	-20.8%	7.7%	-15.9%
SMILES	VDR inhibitor	DT40 TDP1 CPT	PLK1 PBD inh	GCN5L2 inh	TDP1 inh	DT40 TDP1 no CPT
CCOc1ccc(NC(=O)c2cc(S(=O)(=O)N3CCCCC3)c[nH]2)cc1	-10.5%	-0.1%	-3.3%	-2.4%	2.6%	-19.2%
Cc1ccc2nc3c(nc2c1C)C(O)=C3O	?	14.6µM*	10.6µM*	5.0%	·	?
O=C(c1ccc2c(c1)OCO2)N(Cc1cc2cc3c(cc2nc1N1CCOCC1)CCC3)CC1CCCO1 (stereo unspecified)	·	25.3%	·	·	·	-1.6%
S=c1[nH]c(-c2ccc(Cl)cc2)cs1	?	?	9.47µM*	-20.5%	1.6%	-25.7%
CC(CNC(=O)Cc1ccc(NC(=O)N2CCSc3ncccc32)cc1)c1ccccc1 (stereo unspecified)	4.5%	?	·	0.1%	2.8%	?
O=C(Cn1ncc2c3ccccc3n(Cc3ccccc3)c2c1=O)NCc1ccccc1	13.8%	0.1%	·	-2.9%	5.1%	?
O=C(CSc1nnc(Nc2ccccc2)s1)NCC1CCCO1 (stereo unspecified)	3.7%	-5.8%	-3.4%	-4.8%	0.7%	0.0%
C=C(C)c1cccc(C(C)(C)NC(=O)NC2CC(C)(C)NC(C)(C)C2)c1	9.8%	?	-5.4%	0.7%	-5.1%	-6.0%
C=CCn1c(SCC(=O)N(C)CC(=O)Nc2ccc(C)cc2)nnc1-c1ccncc1	-1.4%	16.7%	0.0%	1.0%	-0.2%	-5.3%
Cc1cc2ncn(S(=O)(=O)c3ccc(F)cc3)c2cc1C	-12.6%	-6.5%	-3.9%	-5.8%	·	0.8%
CC(C)(C)OC(=O)NCc1ccc(CNC(=O)c2ncn(Cc3ccccc3)c2C(=O)NCc2ccc(CNC(=O)OC(C)(C)C)cc2)cc1	3.2%	-14.6%	1.8%	0.0%	1.9%	-2.9%
Cc1cc(C)nc(OC(C(=O)O)C(OCCc2ccccc2)(c2ccc(F)cc2)c2ccc(F)cc2)n1 (stereo unspecified)	?	?	?	-4.4%	4.8%	-4.3%
CC(=O)NCCNc1nc(-c2ccc(N(C)C)cc2)nc2ccccc12	-1.8%	?	·	-12.0%	4.5%	?
Cn1c(=O)c2c(nc(NCc3ccccc3)n2Cc2ccccc2)n(C)c1=O	-14.0%	8.2µM*	·	-2.5%	·	4.11µM*
